Measured values reported in doi:10.1101/2024.03.05.583629.

These sequences were tested against pT7_6His-AlfaTag-HOXD13 (human, UniProt P35453 263-343) (assay: PADIT-seq). Details: dsDNA, one strand shown.
Chain of pT7_6His-AlfaTag-HOXD13 (P35453 263-343): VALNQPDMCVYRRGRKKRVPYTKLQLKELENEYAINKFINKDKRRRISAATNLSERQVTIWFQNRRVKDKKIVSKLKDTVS

Going from “CTCGAGGATATCAAGATCTGGCCTCGGCTACTTAAAAGGAACCTCTAGCTAGCCGACTCACTATAGGGATAATCGCCCTGAGCAAAGACC” to “CTCGAGGATATCAAGATCTGGCCTCGGCGTCGTAAAAGGAACCTCTAGCTAGCCGACTCACTATAGGGATAATCGCCCTGAGCAAAGACC”, the binding signal rises from 0.982 ± 0.0923 log2FC to 2.57 ± 0.0709 log2FC.

Compared with “CTCGAGGATATCAAGATCTGGCCTCGGCCTTTTAGATGGAACCTCTAGCTAGCCGACTCACTATAGGGATAATCGCCCTGAGCAAAGACC”, “CTCGAGGATATCAAGATCTGGCCTCGGCCGCTCGCGCGGAACCTCTAGCTAGCCGACTCACTATAGGGATAATCGCCCTGAGCAAAGACC” is lower in binding signal: 0.264 ± 0.0998 log2FC for the first, -1.03 ± 0.134 log2FC for the second.

Going from “CTCGAGGATATCAAGATCTGGCCTCGGCAGACTAAAAGGAACCTCTAGCTAGCCGACTCACTATAGGGATAATCGCCCTGAGCAAAGACC” to “CTCGAGGATATCAAGATCTGGCCTCGGCGAGATAAAAGGAACCTCTAGCTAGCCGACTCACTATAGGGATAATCGCCCTGAGCAAAGACC”, the binding signal rises from -0.679 ± 0.104 log2FC to 0.43 ± 0.0919 log2FC.

Compared with “CTCGAGGATATCAAGATCTGGCCTCGGCATTTTAAGTGGAACCTCTAGCTAGCCGACTCACTATAGGGATAATCGCCCTGAGCAAAGACC”, “CTCGAGGATATCAAGATCTGGCCTCGGCCAACTAAAAGGAACCTCTAGCTAGCCGACTCACTATAGGGATAATCGCCCTGAGCAAAGACC” is lower in binding signal: 1.18 ± 0.0951 log2FC for the first, 0.0444 ± 0.126 log2FC for the second.

Going from “CTCGAGGATATCAAGATCTGGCCTCGGCCTTTTAAGAGGAACCTCTAGCTAGCCGACTCACTATAGGGATAATCGCCCTGAGCAAAGACC” to “CTCGAGGATATCAAGATCTGGCCTCGGCCGTGTAAAAGGAACCTCTAGCTAGCCGACTCACTATAGGGATAATCGCCCTGAGCAAAGACC”, the binding signal falls from 2.52 ± 0.0827 log2FC to 1.58 ± 0.0857 log2FC.

Compared with “CTCGAGGATATCAAGATCTGGCCTCGGCACAATAAAAGGAACCTCTAGCTAGCCGACTCACTATAGGGATAATCGCCCTGAGCAAAGACC”, “CTCGAGGATATCAAGATCTGGCCTCGGCGTGCTAAAAGGAACCTCTAGCTAGCCGACTCACTATAGGGATAATCGCCCTGAGCAAAGACC” is lower in binding signal: 2.72 ± 0.0742 log2FC for the first, -0.142 ± 0.0902 log2FC for the second.

First: CTCGAGGATATCAAGATCTGGCCTCGGCGTAGTAAAAGGAACCTCTAGCTAGCCGACTCACTATAGGGATAATCGCCCTGAGCAAAGACC
Second: CTCGAGGATATCAAGATCTGGCCTCGGCGCGGGAGCGGGAACCTCTAGCTAGCCGACTCACTATAGGGATAATCGCCCTGAGCAAAGACC
The binding signal of the first is higher: 2.18 ± 0.0733 log2FC for the first, -0.635 ± 0.137 log2FC for the second.

First: CTCGAGGATATCAAGATCTGGCCTCGGCACTTGGGCGGGAACCTCTAGCTAGCCGACTCACTATAGGGATAATCGCCCTGAGCAAAGACC
Second: CTCGAGGATATCAAGATCTGGCCTCGGCGTTTTAAGCGGAACCTCTAGCTAGCCGACTCACTATAGGGATAATCGCCCTGAGCAAAGACC
The binding signal of the first is lower: -1.04 ± 0.114 log2FC for the first, 0.144 ± 0.109 log2FC for the second.

First: CTCGAGGATATCAAGATCTGGCCTCGGCGTTTTAGACGGAACCTCTAGCTAGCCGACTCACTATAGGGATAATCGCCCTGAGCAAAGACC
Second: CTCGAGGATATCAAGATCTGGCCTCGGCTTTTTAAATGGAACCTCTAGCTAGCCGACTCACTATAGGGATAATCGCCCTGAGCAAAGACC
The binding signal of the first is lower: -0.509 ± 0.117 log2FC for the first, 1.81 ± 0.0949 log2FC for the second.

“CTCGAGGATATCAAGATCTGGCCTCGGCGTTTTACTTGGAACCTCTAGCTAGCCGACTCACTATAGGGATAATCGCCCTGAGCAAAGACC” and “CTCGAGGATATCAAGATCTGGCCTCGGCTGCATAAAAGGAACCTCTAGCTAGCCGACTCACTATAGGGATAATCGCCCTGAGCAAAGACC” are within error of each other in binding signal: 1.25 ± 0.0875 log2FC for the first, 1.39 ± 0.0891 log2FC for the second.

First: CTCGAGGATATCAAGATCTGGCCTCGGCGTCTTAAAAGGAACCTCTAGCTAGCCGACTCACTATAGGGATAATCGCCCTGAGCAAAGACC
Second: CTCGAGGATATCAAGATCTGGCCTCGGCGTTTTACCCGGAACCTCTAGCTAGCCGACTCACTATAGGGATAATCGCCCTGAGCAAAGACC
The binding signal of the first is higher: 1.44 ± 0.067 log2FC for the first, -0.0427 ± 0.101 log2FC for the second.

First: CTCGAGGATATCAAGATCTGGCCTCGGCATTTTACCGGGAACCTCTAGCTAGCCGACTCACTATAGGGATAATCGCCCTGAGCAAAGACC
Second: CTCGAGGATATCAAGATCTGGCCTCGGCGCGTGGCAGGGAACCTCTAGCTAGCCGACTCACTATAGGGATAATCGCCCTGAGCAAAGACC
The binding signal of the first is higher: 1.17 ± 0.0862 log2FC for the first, -0.958 ± 0.118 log2FC for the second.

First: CTCGAGGATATCAAGATCTGGCCTCGGCGGTTTAAAAGGAACCTCTAGCTAGCCGACTCACTATAGGGATAATCGCCCTGAGCAAAGACC
Second: CTCGAGGATATCAAGATCTGGCCTCGGCCTTTTAAGCGGAACCTCTAGCTAGCCGACTCACTATAGGGATAATCGCCCTGAGCAAAGACC
The binding signal of the first is higher: 1.97 ± 0.078 log2FC for the first, 0.916 ± 0.0855 log2FC for the second.
